From PubChem BioAssay (NCI) come the findings set out here.

About 83,000 compounds went through this panel and 20% of them were active in at least one assay; those are over-represented in the sample as a whole.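 96-well plates, one dose, 48 hours. Percent growth reported; active if below 10.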 Unmarked numbers belong to inactive results. Active and inactive are the calls of the source.

For this experiment, the system named is HL-60(TB) leukemia. In words: NCI-60 one-dose screen, 48 h (100 = growth as untreated, 0 = no growth, -100 = all killed). The settings on record: 10 µM unless noted.
As to `CN(C)CCCNc1c2ccc(Cl)cc2nc2c1oc1ccc(Cl)cc12`, the growth is -53.9% (active).
Then `CCO/C=N/C1=C(C#N)C(c2ccc(OC)cc2)c2sc3c(C)cccc3c2O1` (configuration not stated), with -18.5% (active).
Then `CCOc1ccccc1NC1=C(Cl)C(=O)c2nc(C)ccc2C1=O`, with -36.8% (active).
As to `CC(O)c1cccc(/C(N)=N/C(N)=N/c2nc3ccccc3s2)c1` (configuration not stated), the growth was 84.5%.
Then `Brc1ccc(-c2cc(-c3ccc4c(c3)OCCO4)n[nH]2)s1`, with 3.16% (active); and `Cc1ccc(C(=O)CSc2nnc(-c3ccc(-c4ccc(Cl)cc4)nc3C)o2)cc1`, with 103%; and `O=C1CCC(N2C(=O)c3ccc(NS(=O)(=O)c4ccccc4OC(F)(F)F)cc3C2=O)C(=O)N1` (configuration not stated), with -20.1% (active).
For the molecule `Fc1ccc(-c2cc3nc(C(Cl)Cl)nc(-c4cccs4)n3n2)cc1`, the growth is -2% (active).
Then `O=C(CN1CCN(c2cc(=O)n(-c3ccccc3)c3ccccc23)CC1)Nc1nc(-c2ccc(Cl)cc2)cs1`, with 26.2%; and `O=S(=O)(Nc1ccc(C2CC2)cc1)c1ccc(-c2cnc(C3CC3)o2)cc1`, with 38.9%; and `O=S(=O)(NCCCNc1nccc(-c2[nH]c(-c3ccccc3)nc2-c2ccc(F)c(O)c2)n1)c1cccc2ccccc12`, with 59.4%.
Regarding `CNC(=O)c1cc(Oc2ccc3nc(NC(=O)c4cc(C)cc(C)c4)sc3c2)ccn1`, the growth is 70.4%.
Turning to `CNC(=O)c1cc(Oc2ccc3nc(NC(=O)c4ccc(N5CCOCC5)c(C(F)(F)F)c4)sc3c2)ccn1`, the growth is 94.2%.
Then `COc1ccc(C2CC(c3cccc(OCCCCOc4cccc(C5=NN(C(C)=O)C(c6ccc(OC)cc6)C5)c4)c3)=NN2C(C)=O)cc1` (configuration not stated), with 46.2%; and `Cn1cc(-c2nn3cc(-c4ccncc4)nc3s2)c2cc(Br)ccc21`, with 17.3%.
As to `Nc1nc(N)c2c(n1)NC(c1ccc(Cl)cc1)CC(c1ccc(Nc3nc(NCCO)nc(Nc4ccc(Cl)cc4)n3)cc1)=N2` (configuration not stated), the growth was 9.81% (active).
As to `O=C(COc1ccc(C2SCC(=O)N2c2ccccc2)cc1)c1ccccc1` (configuration not stated), the growth is 96.2%.
Then `O=C(CSc1nnc(-c2cccs2)n1-c1ccccc1)Nc1ccc(F)cc1`, with 69.5%; and `Fc1ccc(-c2cc3nc(C(Cl)Cl)nc(-c4ccco4)n3n2)cc1`, with -42.7% (active).
Then `CCN1CCN(Cc2cn(-c3ccc(S(N)(=O)=O)cc3)nn2)CC1`, with 110%; and `NC(=O)c1c(NC(=O)c2cccc(OC(F)(F)F)c2)sc2c1CCC(=O)C2`, with 60%; and `O=S(=O)(Nc1ccc(-c2nc(-c3cccc(O)c3)c(-c3ccnc(Br)c3)[nH]2)cc1)c1ccccc1`, with -9.12% (active).
Then `O=C1/C(=C/C=C/c2ccco2)SC(=S)N1C1CCCCC1`, with 69.4%; and `Cc1ccc(-c2csc(N/N=C/c3cccs3)n2)cc1`, with 84.2%; and `N/C(=N\C(N)=N\c1nc2ccccc2s1)c1ccc(C(F)(F)F)cc1`, with 53.6%.
In the case of `C[C@@H]1OCC2(CCN(c3cnc(C(=O)Nc4cc(F)cc5cccnc45)cn3)CC2)[C@@H]1N`, the growth was 20.4%.
Then `C=C1C(=O)O[C@@H]2C[C@@H](C)/C=C\C(=O)[C@](C)(OC(C)=O)C[C@H](OC(=O)/C(C)=C\C)[C@@H]12`, with -3.8% (active).
Then `CCOC(=O)C(=O)CC(=O)N1C(=S)NC(=O)C1CC(C)C` (configuration not stated), with 111%; and `Cc1ccc(-c2cc3nc(C(Cl)Cl)nc(C)n3n2)cc1`, with 107%; and `CCN1C(=O)N(CC)C2SC(N/N=C/c3ccccc3)=NC21` (configuration not stated), with 4% (active).
In the case of `CC(C)(C)c1ccc(C(=O)Nc2sc3c(c2C(N)=O)CCC(O)C3)cc1` (configuration not stated), the growth is 37.2%.
Then `Cc1nn(-c2ccccc2)c2ncnc(N/N=C/c3ccccc3O)c12`, with -7.88% (active); and `CCN1CCN(/C(=N\c2sc(-c3ccccc3)nc2-c2ccccc2)c2ccccc2)CC1`, with 50.9%.
Then `Cc1ccc2c(n1)C(=O)C(Cl)=C(Nc1ccccc1C(=O)OC(C)(C)C)C2=O`, with -32.7% (active); and `COc1ccc(-c2nc3ccc(-c4nnc(SCC(=O)Nc5ccc(C(C)=O)cc5)o4)cc3[nH]2)cc1`, with 83.4%; and `O=S1SC(c2ccccc2)=NN1c1cc(F)cc(F)c1` (configuration not stated), with 32.2%.
Then `C#C[C@]1(O)CC[C@H]2[C@@H]3CC=C4c5sc(N6CCN(C)CC6)nc5CC[C@]4(C)[C@H]3CC[C@@]21C`, with 6.2% (active).
